Screening data (PubChem BioAssay)
The list is not random: actives were taken first. Their share in the collection is about 3.5%.
TEAD-YAP block: TEAD-YAP interaction inhibition; AID 1259422; HEK-TIYL cells, TEAD-Gal4/YAP UAS-luciferase luminescence; hit rate 1.4% among 640,000; inhibition, % at 9.12 µM; in the data active = inhibition above about 32%;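 also: 0% = median of test compound wells and 100% = reference inhibitor wells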
GPR151 activ: activators of human GPR151. PathHunter beta-arrestin GPR151 cells, luminescence. activation, % at 11.2 µM. hit rate 1% among 650,000; in the data active = activation above about 4.9%;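 also: 0% = median of compound wells and 100% = cells with positive control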
FBW7 activator: human FBW7 E3 ligase activation, primary screen; hit rate 0.13% among 650,000; Q969H0; AlphaScreen FBW7–phospho-cyclin E peptide binding, activator screen; AID 1259310; normalized activity (activation), % at 26.1 µM; in the data active = normalized activity above about 1.9%;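 also: purified mutant Fbw7 with reduced substrate affinity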
MITF inh: human MITF inhibition, primary screen | O75030 | AlphaScreen MITF homodimerization, bead proximity signal | inhibition, % at 2.6 µM | hit rate 0.91% among 650,000; in the data active = inhibition above about 50%;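 also: 0% = vehicle wells with protein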
Target sequence (O75030 whole entry, looked up): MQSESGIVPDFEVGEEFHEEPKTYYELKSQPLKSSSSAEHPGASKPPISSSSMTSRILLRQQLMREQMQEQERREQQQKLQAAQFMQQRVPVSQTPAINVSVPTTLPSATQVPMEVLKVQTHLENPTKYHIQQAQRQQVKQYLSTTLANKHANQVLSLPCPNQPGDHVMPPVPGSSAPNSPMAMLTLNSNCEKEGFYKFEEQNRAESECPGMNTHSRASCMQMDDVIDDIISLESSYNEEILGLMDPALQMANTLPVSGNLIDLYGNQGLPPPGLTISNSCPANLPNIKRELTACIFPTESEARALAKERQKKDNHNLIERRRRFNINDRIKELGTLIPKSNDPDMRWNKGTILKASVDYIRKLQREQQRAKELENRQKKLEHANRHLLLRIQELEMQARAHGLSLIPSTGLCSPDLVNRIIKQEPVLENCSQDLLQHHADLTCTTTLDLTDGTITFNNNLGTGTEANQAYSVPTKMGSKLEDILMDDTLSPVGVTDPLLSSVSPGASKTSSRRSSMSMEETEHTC
Active calls of the source: *.

SMILES	TEAD-YAP block	GPR151 activ	FBW7 activator	MITF inh
CC[n+]1c(-c2ccc(C)cc2)csc1Nc1ccc(NC(C)=O)cc1	61.7*	0.5	-0.1	11.6
Cc1ccc2c(c1)nnn2C1CCN(S(=O)(=O)c2cccc([N+](=O)[O-])c2)CC1	-3.9	0.3	0.0	-1.0
OCCN(Cc1ccccc1)Cc1ccccc1Cl	-1.4	0.2	0.5	13.6
Cc1nc2cc(-c3ccc(Cl)cc3)nn2c(C)c1CCC(=O)O	43.9*	0.9	0.0	12.6
COc1ccc(C(=O)/C(=C\c2ccc(C)o2)c2nc3ccccc3o2)cc1	37.8*	-0.6	-0.3	3.0
COc1ccc(-c2cc3ccccc3oc2=O)cc1N	33.4*	-1.4	0.0	3.9
CCCN1C(=O)c2ccc(C(=O)Nc3ccc(C(=O)O)cc3)cc2C1=O	53.1*	-0.6	0.0	18.0
NC(=O)[C@@H]1CCCN1C1CCN(c2cccc(NC(=O)CCCc3ccccc3)c2)CC1	38.5*	0.7	-0.1	-7.8
O=C(Nc1ccc([N+](=O)[O-])cc1Cl)c1cc(Br)ccc1O	-70.1	0.9	-0.2	4.8
COc1cc(/C=N/NC(C)(C)C)cc(Br)c1O	-10.7	-1.9	0.2	-22.2
CC(=O)Nc1ccc(NC(=O)c2cnc(-c3csc4ccccc34)s2)cc1	-3.6	-3.0	0.0	-2.9
O=C1NC(=S)N/C1=C\c1ccc(-c2cccc([N+](=O)[O-])c2)o1	-2.9	-0.8	-0.1	-5.5
CC(C)(Cc1ccc(O)cc1)NC(=O)SCc1ccccc1	-1.2	-0.2	-0.2	6.0
COc1ccccc1C(=O)NNC(=O)c1ccccn1	40.6*	-2.3	-1.9	45.1
N#C/C(=C(/O)CSc1n[nH]c(N)n1)c1nc2ccccc2s1	-9.2	1.7	-0.2	-7.0
COc1cc(Nc2nccn3c(-c4ccccc4)cnc23)cc(OC)c1OC	58.5*	0.4	-0.6	-14.1
C=CCn1c(C)cc(C2=NNC(=NC3CC3)SC2)c1C	95.3*	-1.3	0.3	17.9
COc1cccc(C2=CC(c3ccc(OC(F)F)cc3)n3ncnc3N2)c1 (stereo not drawn)	-51.8	-0.7	0.6	3.3
CCOc1cccc(C2C(C(=O)OCCSCC)=C(C)NC3=C2C(=O)C(C(=O)OC)C(C)C3)c1 (stereo not drawn)	-18.9	-0.2	1.9*	14.3
Cc1nc(C)n(-c2ccc(Nc3nccc(N(CCO)Cc4ccccc4)n3)cc2)n1	51.5*	0.7	-0.1	-6.0
CC(C)c1ccc(N/C=C/C(=O)c2ccco2)cc1	78.1*	-0.6	-0.4	-19.9
COc1ccc(OCC(=O)Nc2cc([N+](=O)[O-])ccc2O)cc1	89.6*	-7.0	-0.2	-1.1
CN(CC(=O)N1CCc2ccccc21)S(=O)(=O)c1cccc2cnccc12	33.7*	-0.4	-0.1	16.2
C=CC(=O)Nc1ccc(Br)cc1	35.5*	-0.8	0.1	6.3
COc1ccc(NC(=O)Cn2c(-n3nc(C)cc3C)nc(C)cc2=O)cc1	-11.2	-0.6	-1.0	-0.3
SMILES	TEAD-YAP block	GPR151 activ	FBW7 activator	MITF inh
CCc1ccccc1NC(=O)CCCC(=O)OCC(=O)c1ccc(F)cc1	6.8	-2.7	0.6	4.4
CCSC1=NSC2=NC(=O)/C(=C\c3ccc([N+](=O)[O-])cc3)C(=N)N12	-8.0	0.0	0.2	-4.4
Nc1c(C(=O)Nc2ccc(F)cc2)nnn1Cc1cccc(Cl)c1	32.7*	0.5	0.0	10.8
COc1ccccc1NC(=O)CSc1nnc(-c2ccncc2)n1-c1ccccc1C	61.9*	0.8	0.0	1.4
COc1cc(SC)ccc1C(=O)Nc1nc2c(s1)CCCC2	98.3*	-7.4	0.4	5.2
O=C1CCCN1c1ccc(S(=O)(=O)Nc2ccc(Cl)c(Cl)c2)cc1	45.6*	1.2	0.0	-3.7
O=C(Nc1c2c(nn1-c1ccc(Cl)cc1)CS(=O)(=O)C2)c1ccc(Cl)cc1	2.1	1.2	0.0	-1.2
COc1ccc(CCNc2nc(Nc3ccc(N4CCOCC4)cc3)nc3c2ncn3-c2ccsc2)cc1	62.3*	1.1	-0.2	16.6
O=C1CCCN1c1cccc([N+](=O)[O-])c1	7.2	-0.5	0.5	10.0
O=C(Nc1nnc(SCc2ccc(F)cc2)s1)c1cccc([N+](=O)[O-])c1	4.3	-0.3	0.0	7.8
c1cc(Nc2ccc(N3CCOCC3)cc2)nc(Nc2ccc(N3CCOCC3)cc2)n1	13.6	2.8	-0.2	8.6
Cc1sc(NC(=O)c2ccccc2Cl)c(C#N)c1C	-44.9	3.1	2.6*	0.4
Cc1cccc(C(=O)N(Cc2cccnc2)Cc2cc3cc(C)ccc3n3nnnc23)c1	-4.1	1.6	-0.1	-9.5
COc1ccccc1C1SCCN1S(=O)(=O)c1ccc([N+](=O)[O-])cc1 (stereo not drawn)	5.9	0.6	4.4*	2.2
O=C1c2ccc(-n3c(=O)c4cc5c(=O)n(-c6ccc7c(c6)C(=O)N(c6ccccc6)C7=O)c(=O)c5cc4c3=O)cc2C(=O)N1c1ccccc1	-8.2	1.2	0.0	-2.0
Cc1ccsc1/C=C1\CCc2ccccc2C1=O	68.3*	-10.7	-0.1	-3.2
Brc1cccc(CN2CCN(Cc3ccccn3)CC2)c1	-3.3	-1.3	-0.1	45.1
O=C(CCl)N=c1sccn1Cc1ccccc1Cl	38.9*	-2.3	0.2	10.6
CC(Cc1ccco1)NS(=O)(=O)c1ccccc1Br (stereo not drawn)	0.7	-0.3	0.0	-1.7
Cc1cccc(NCC(=O)N/N=C/c2ccccc2)c1	7.3	0.9	1.4	20.0
CCN1CCN(c2cc(F)cc(-c3ccnc(Nc4ccc(-n5nc(C)nc5C)cc4)n3)c2)CC1	67.5*	1.9	0.6	15.5
COc1ccc(C(=O)Nn2c(SCc3c(F)cccc3Cl)nc3ccccc3c2=O)cc1	78.9*	2.3	-0.1	-12.2
COCCOCCCN1CCC2(CC1)NC(=O)Cc1c(C)cccc12	14.5	0.9	-0.1	-6.2
CCCCN1/C(=C/c2ccc3cc(OC)ccc3[n+]2CC)Sc2ccc(OC)cc21	89.0*	2.1	-1.1	17.8
CN(C)c1cccc2c(S(=O)(=O)Nc3nccnc3-c3ccc(CO)cc3)cccc12	10.0	0.3	-0.2	46.3
SMILES	TEAD-YAP block	GPR151 activ	FBW7 activator	MITF inh
CCOP(=O)(CC(=O)NNC(=O)Nc1ccccc1)OCC	-3.0	0.8	-0.1	6.1
CCN(CC)S(=O)(=O)c1cccc(C(=O)Nc2cccc(NC(=O)c3cccc(S(=O)(=O)N(CC)CC)c3)n2)c1	12.0	0.4	0.0	2.4
O=C(Nc1sc2c(c1C(=O)Nc1ccccc1)CCCCC2)c1ccccc1F	-12.9	0.2	0.8	15.6
Cc1sc(NC(=S)NC(=O)CCc2ccccc2)c(C(N)=O)c1C	50.1*	-0.2	0.0	-4.5
O=C(O)c1cccc(NC(=O)C2CCN(S(=O)(=O)c3cccc4nsnc34)CC2)c1	-4.2	0.2	-0.2	-3.5
Cc1cccc(NC(=O)c2c(NC(=O)CCC(=O)O)sc(-c3ccccc3)c2C)c1	4.4	0.7	-0.2	-2.7
